From PubChem BioAssay (EPA / NIEHS) come the findings set out here.

Results filed as inconclusive are left out. Active and inactive are the calls of the source. The calls were made as follows: active = hit-call score of the fitted dose curve at least 0.9, where 1 is the maximum; inconclusive = response in the unintended direction; inactive = score below 0.9.

One assay can be described thus: CCTE_Deisenroth_AIME_384WELL_CTox_Active: Cytotoxicity Assessment (CTOX) in CCTE's 384-well Estrogen Receptor Transactivation Assay with AIME metabolic competence (metabolism positive), Deisenroth Lab (AID 2284037).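 Also: chemicals first conditioned 2 h by alginate-bound induced rat liver S9 before cells; activity means signal loss indicating cell death.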 The essentials:
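Cytotoxicity in VM7Luc4E2 breast cells, 24 hour, measured as protease-substrate fluorescence loss, after 2-hour metabolic conditioning with induced rat hepatic S9 in alginate microspheres. Concentrations 0.002 - 200 uM, 10 points, bidirectional fitting.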
For the compound `CC(C)OC=O`, the result was inactive.
Same read-out and setting: then `CC(C)(C)c1cc(Cc2cc(C(C)(C)C)c(O)c(C(C)(C)C)c2)cc(C(C)(C)C)c1O`, with “inactive”; and `CC(=O)CCC(C)C`, with “inactive”; and `O=C(c1ccccc1)c1ccc(O)cc1O`, with “inactive”.
Take `CCN=C1C=CC(=C(c2ccc(N(CC)CC)cc2)c2ccc(N(CC)CC)cc2)c2ccccc21`: the AC50 was 59.1 µM (active).
As for `O=C1C=CC(=O)N1c1ccccc1`, the result was inactive.
`CCCCCCCC/C=C\CCCCCCCC(=O)N(C)CC(=O)O`: the AC50 is 124 µM (active).
Take `CCOC(OCC)OCC`: the compound was called inactive.
The same measure, in the same setting: for `CCCCOC(=O)C(C)O` (stereo unspecified) the value was “inactive”; for `N#Cc1ccccc1O`, “inactive”.

A further assay can be described thus: CCTE_Deisenroth_AIME_384WELL_CTox_Inactive: Cytotoxicity Assessment (CTOX) in CCTE's 384-well Estrogen Receptor Transactivation Assay without AIME metabolic competence (metabolism negative), Deisenroth Lab (AID 2284039).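 Also: cell viability via live-cell protease substrate cleaved to fluorescent probe; cells exposed 24 h to medium preincubated 2 h with alginate-water beads without S9; loss of fluorescence signal means loss of viability.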 The method in brief: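 VM7Luc4E2 cells, metabolism-negative arm: test chemicals (0.002–200 uM, 10 points) pre-incubated 2 h with alginate-water microspheres, then medium transferred to cells for 24 h. Viability read as protease-substrate cleavage to fluorescent probe; loss-of-signal, bidirectional fitting.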
For `CC(C)OC=O`, the result was inactive.
For the compound `CC(=O)CCC(C)C`, the compound was classed as inactive.
Regarding `CCN=C1C=CC(=C(c2ccc(N(CC)CC)cc2)c2ccc(N(CC)CC)cc2)c2ccccc21`, the AC50 was 57.3 µM (active).
Consider `O=C1C=CC(=O)N1c1ccccc1`, for which the compound was called inactive.
In the case of `CCCCCCCC/C=C\CCCCCCCC(=O)OCC(O)CO` (stereo unspecified), the result was inactive.
The same measure, in the same setting: for `CCCCCCCC/C=C\CCCCCCCC(=O)N(C)CC(=O)O` the value was “inactive”; for `CCCCOC(=O)C(C)O` (stereo unspecified), “inactive”; for `N#Cc1ccccc1O`, “inactive”.

Another assay can be described thus: CCTE_Shafer_MEA_dev_active_electrodes_number: CCTE's Neural Network Formation Assay for Number of Active Electrodes, Shafer Lab (AID 2284040).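 As to AC50: potency for loss of active electrodes versus DMSO so lower counts are hits.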 The essentials:
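Rat cortical primary cultures, 1.5 x 10^5 cells/well, PEI-coated MEA, laminin drop. Continuous exposure DIV 0–12; full media/compound change DIV 5, 9. Readout: electrodes with mean firing ≥5 spikes/min; AUC across days; loss vs DMSO.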
Consider `O=S(=O)(O)CCC(F)(F)C(F)(F)C(F)(F)C(F)(F)F`, for which the result was inactive.
Still for that read-out and setting: then `CNS(=O)(=O)C(F)(F)C(F)(F)C(F)(F)C(F)(F)C(F)(F)C(F)(F)C(F)(F)C(F)(F)F`, with “inactive”.
As for `C=CC(=O)OCC(F)(F)C(F)(F)C(F)(F)COC(=O)C=C`, the AC50 is 4.25 µM (active).
`OCC(F)(F)C(F)(F)C(F)(F)C(F)(F)C(F)(F)C(F)(F)C(F)(F)C(F)(F)CO`: the AC50 is 15 µM (active).
As for `NC(=O)C(F)(F)C(F)(F)C(F)(F)C(F)(F)C(N)=O`, the call was inactive.
The same measure, in the same setting: for `CCN(CCO)S(=O)(=O)C(F)(F)C(F)(F)C(F)(F)C(F)(F)C(F)(F)C(F)(F)C(F)(F)C(F)(F)F` the value was “inactive”; for `C=CC(=O)OCCC(F)(F)C(F)(F)C(F)(F)C(F)(F)F`, “inactive”; for `OCC(O)CC(F)(F)C(F)(F)C(F)(F)C(F)(F)F` (stereo unspecified), “inactive”.
Still for that read-out and setting: for `OCC(F)(F)C(F)(F)C(F)(F)CO` the value was “inactive”; for `FC(F)(F)C(F)(F)C(F)(F)C(F)(F)C(F)(F)C(F)(F)C(F)(F)CCI`, “inactive”.
As to `NC(O)(C(F)(F)F)C(F)(F)F`, the compound was classed as inactive.
On to `OCCCCC(F)(F)C(F)(F)C(F)(F)C(F)(F)F`, for which the compound was classed as inactive.
Regarding `OCC(F)(F)C(F)(F)C(F)(F)C(F)(F)C(F)(F)C(F)(F)CO`, the concentration at half-maximal activity (AC50) was 0.65 µM (active).

Broadly, the AC50 is the concentration giving half of the maximal activity seen.
